Data on two compounds can be found in ChEMBL document CHEMBL1961873, “Compounds: GSK PKIS; Assays: Nanosyn kinase panel” (2012).

The target in experiment [1] is Protein kinase C gamma type (Homo sapiens) (UniProt P05129). Particulars: at 1 µM.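 Also: each value is an averaged percent inhibition of the enzyme.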
The target of experiment [2] is T1, Protein kinase C iota type (Homo sapiens) (UniProt P41743).
T1 sequence (whole entry): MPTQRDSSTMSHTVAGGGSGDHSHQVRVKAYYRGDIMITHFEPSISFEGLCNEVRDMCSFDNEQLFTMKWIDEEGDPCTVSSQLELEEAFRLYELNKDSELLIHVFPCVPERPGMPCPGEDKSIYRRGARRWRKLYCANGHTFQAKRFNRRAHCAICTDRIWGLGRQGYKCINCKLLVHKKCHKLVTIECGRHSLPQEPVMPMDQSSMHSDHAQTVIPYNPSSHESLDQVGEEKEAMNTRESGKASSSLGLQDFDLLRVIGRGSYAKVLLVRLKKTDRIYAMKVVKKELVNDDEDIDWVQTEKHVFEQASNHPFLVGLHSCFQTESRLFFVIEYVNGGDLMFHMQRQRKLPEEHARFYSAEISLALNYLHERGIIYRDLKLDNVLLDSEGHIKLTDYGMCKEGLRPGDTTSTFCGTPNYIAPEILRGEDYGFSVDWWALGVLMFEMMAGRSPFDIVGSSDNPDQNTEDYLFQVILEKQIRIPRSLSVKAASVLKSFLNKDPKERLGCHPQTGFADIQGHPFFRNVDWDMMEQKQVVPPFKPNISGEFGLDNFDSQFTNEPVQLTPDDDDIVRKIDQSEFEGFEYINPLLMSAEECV
Particulars: at 0.1 µM.

For experiment [3], the target named is T1, Protein kinase C iota type (Homo sapiens). Conditions: at 1 µM.
The target of experiment [4] is Protein kinase C theta type (Homo sapiens) (UniProt Q04759). Conditions: at 0.1 µM.
Chain of Protein kinase C theta type (Homo sapiens) (Q04759 whole entry, looked up): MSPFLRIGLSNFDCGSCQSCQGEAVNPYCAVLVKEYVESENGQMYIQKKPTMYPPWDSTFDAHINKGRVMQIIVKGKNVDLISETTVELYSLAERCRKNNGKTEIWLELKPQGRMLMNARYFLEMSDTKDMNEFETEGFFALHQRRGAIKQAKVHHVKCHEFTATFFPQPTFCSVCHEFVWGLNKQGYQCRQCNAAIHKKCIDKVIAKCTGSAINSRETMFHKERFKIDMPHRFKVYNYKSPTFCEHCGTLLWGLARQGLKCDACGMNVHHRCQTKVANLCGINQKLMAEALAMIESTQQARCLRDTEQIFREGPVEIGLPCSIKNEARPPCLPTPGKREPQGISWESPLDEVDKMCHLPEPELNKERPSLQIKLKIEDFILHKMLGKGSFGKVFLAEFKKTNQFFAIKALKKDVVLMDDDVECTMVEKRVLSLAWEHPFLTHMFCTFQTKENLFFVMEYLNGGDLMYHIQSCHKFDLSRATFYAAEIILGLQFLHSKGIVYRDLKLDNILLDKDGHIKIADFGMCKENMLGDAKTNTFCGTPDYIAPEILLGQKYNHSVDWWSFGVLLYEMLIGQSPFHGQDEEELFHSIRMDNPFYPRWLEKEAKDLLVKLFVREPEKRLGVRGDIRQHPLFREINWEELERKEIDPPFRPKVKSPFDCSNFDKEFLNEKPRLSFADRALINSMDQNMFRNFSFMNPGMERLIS
Experiment [5] shares this target. Particulars: at 1 µM.
The target of experiment [6] is Protein kinase C beta type (Homo sapiens) (UniProt P05771). Conditions: at 0.1 µM.
Chain of Protein kinase C beta type (Homo sapiens) (P05771 2-671 limits assumed): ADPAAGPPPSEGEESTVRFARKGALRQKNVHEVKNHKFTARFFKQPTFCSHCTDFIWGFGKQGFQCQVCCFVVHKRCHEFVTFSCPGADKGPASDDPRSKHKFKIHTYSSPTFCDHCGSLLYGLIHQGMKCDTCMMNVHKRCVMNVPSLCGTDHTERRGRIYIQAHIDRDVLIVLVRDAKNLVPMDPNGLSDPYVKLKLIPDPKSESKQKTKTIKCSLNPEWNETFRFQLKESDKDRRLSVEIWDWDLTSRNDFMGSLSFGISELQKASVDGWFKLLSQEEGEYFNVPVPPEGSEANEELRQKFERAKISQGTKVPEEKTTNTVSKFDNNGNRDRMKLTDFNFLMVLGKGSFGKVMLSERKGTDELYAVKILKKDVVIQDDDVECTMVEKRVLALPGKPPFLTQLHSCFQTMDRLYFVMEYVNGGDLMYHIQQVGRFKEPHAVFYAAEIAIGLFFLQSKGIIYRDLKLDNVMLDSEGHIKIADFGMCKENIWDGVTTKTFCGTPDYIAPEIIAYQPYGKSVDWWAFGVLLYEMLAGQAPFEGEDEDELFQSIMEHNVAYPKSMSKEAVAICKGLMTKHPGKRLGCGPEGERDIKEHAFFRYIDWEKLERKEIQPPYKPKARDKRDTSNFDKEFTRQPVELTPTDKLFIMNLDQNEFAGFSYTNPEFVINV
The target is the same in experiment [7]. Particulars: at 1 µM.
In experiment [8] the target is T2, Serine/threonine-protein kinase D1 (Homo sapiens) (UniProt Q15139).
T2 sequence (whole entry): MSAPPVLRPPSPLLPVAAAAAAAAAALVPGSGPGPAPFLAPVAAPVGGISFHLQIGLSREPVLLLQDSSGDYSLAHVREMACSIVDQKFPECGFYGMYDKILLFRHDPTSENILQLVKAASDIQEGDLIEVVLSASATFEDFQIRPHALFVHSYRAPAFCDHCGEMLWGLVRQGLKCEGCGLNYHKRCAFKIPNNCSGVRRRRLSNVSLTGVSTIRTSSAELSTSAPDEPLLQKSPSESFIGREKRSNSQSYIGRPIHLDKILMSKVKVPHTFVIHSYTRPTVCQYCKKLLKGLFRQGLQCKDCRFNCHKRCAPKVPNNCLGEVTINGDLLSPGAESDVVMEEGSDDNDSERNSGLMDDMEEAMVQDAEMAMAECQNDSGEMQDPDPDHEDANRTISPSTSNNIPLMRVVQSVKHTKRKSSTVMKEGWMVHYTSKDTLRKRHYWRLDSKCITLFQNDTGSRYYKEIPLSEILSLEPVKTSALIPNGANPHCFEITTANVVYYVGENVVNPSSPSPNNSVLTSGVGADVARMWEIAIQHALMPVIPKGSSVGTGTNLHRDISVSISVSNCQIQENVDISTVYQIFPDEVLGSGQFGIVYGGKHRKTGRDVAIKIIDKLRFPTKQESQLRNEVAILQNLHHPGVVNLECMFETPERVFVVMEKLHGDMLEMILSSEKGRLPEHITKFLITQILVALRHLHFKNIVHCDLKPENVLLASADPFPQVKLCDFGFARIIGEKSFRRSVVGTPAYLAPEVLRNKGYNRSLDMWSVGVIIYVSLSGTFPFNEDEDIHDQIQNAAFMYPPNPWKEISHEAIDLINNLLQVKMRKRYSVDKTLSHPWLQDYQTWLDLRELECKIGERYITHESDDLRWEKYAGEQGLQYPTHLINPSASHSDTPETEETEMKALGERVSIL
Particulars: at 0.1 µM.

The target of experiment [9] is T2, Serine/threonine-protein kinase D1 (Homo sapiens). Particulars: at 1 µM.
Experiment [10] addresses T3, Serine/threonine-protein kinase D2 (Homo sapiens) (UniProt Q9BZL6).
T3 sequence (whole entry): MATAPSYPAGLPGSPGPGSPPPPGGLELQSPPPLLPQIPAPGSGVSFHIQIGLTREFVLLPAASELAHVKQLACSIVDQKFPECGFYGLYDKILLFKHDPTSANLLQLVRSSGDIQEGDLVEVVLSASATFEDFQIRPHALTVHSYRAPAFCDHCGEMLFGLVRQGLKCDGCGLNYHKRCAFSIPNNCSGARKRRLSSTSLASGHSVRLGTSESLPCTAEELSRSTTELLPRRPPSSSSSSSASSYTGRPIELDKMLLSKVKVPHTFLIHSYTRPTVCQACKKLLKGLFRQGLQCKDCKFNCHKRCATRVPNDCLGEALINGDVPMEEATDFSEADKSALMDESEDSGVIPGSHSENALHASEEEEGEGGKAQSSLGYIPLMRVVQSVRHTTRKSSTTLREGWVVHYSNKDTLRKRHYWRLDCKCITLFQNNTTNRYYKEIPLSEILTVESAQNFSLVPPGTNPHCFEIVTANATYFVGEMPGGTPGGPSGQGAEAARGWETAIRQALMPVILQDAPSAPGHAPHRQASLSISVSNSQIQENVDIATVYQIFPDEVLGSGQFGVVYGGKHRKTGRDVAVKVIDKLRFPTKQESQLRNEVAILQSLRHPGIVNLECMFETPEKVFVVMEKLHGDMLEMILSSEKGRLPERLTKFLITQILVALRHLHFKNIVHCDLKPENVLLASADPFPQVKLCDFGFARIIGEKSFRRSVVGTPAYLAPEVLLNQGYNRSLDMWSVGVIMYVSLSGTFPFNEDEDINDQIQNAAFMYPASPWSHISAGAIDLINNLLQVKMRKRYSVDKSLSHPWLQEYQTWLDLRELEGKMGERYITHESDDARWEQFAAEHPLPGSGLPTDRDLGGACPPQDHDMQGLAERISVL
Particulars: at 0.1 µM.

In experiment [11] the target is T3, Serine/threonine-protein kinase D2 (Homo sapiens). Particulars: at 1 µM.
Experiment [12] has as its target T4, Serine/threonine-protein kinase D3 (Homo sapiens) (UniProt O94806).
T4 sequence (whole entry): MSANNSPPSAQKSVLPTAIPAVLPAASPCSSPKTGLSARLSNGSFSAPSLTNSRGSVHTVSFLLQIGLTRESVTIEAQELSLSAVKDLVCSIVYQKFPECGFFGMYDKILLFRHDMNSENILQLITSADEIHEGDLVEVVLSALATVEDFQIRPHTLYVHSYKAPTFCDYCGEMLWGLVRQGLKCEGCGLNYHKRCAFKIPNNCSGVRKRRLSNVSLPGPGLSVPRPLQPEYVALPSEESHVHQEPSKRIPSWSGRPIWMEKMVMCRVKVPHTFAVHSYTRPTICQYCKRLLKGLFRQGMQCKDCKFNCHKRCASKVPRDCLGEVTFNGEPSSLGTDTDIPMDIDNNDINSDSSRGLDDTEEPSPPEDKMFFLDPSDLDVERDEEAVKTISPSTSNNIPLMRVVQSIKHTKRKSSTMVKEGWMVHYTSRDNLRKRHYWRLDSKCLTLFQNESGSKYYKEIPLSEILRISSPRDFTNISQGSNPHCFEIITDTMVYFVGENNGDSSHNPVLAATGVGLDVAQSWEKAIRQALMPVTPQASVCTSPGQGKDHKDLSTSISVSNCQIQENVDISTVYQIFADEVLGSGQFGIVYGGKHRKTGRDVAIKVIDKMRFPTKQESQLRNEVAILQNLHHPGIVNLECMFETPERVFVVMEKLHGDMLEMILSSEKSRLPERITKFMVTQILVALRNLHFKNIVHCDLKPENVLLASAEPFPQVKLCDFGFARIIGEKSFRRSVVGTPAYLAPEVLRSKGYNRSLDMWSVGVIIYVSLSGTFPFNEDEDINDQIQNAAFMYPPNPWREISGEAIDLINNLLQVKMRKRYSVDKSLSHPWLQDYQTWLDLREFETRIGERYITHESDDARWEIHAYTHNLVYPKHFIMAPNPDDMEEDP
Conditions: at 0.1 µM.

The target of experiment [13] is T4, Serine/threonine-protein kinase D3 (Homo sapiens). Conditions: at 1 µM.
Experiment [14] has as its target T5, cGMP-dependent protein kinase 1 (Homo sapiens) (UniProt Q13976).
T5 sequence (whole entry): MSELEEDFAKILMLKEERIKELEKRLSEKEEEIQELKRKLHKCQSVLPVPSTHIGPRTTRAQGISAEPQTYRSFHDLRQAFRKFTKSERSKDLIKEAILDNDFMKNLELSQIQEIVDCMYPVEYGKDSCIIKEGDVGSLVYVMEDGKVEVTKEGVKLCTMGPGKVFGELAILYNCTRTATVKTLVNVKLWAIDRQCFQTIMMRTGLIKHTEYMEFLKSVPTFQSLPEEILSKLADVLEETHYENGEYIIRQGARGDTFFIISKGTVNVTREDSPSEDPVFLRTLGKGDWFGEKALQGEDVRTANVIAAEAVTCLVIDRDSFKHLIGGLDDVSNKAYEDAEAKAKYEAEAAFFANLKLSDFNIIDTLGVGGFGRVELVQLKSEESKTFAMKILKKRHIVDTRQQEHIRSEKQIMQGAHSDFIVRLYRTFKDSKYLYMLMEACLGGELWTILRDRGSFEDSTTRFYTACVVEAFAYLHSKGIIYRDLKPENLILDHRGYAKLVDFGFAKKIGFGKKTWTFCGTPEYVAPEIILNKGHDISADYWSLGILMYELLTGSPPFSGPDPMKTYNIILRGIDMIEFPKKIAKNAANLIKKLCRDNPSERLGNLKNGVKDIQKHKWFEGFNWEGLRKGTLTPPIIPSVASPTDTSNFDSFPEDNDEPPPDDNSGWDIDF
Conditions: at 0.1 µM.

The target of experiment [15] is T5, cGMP-dependent protein kinase 1 (Homo sapiens). Particulars: at 1 µM.
In experiment [16] the target is T6, cGMP-dependent protein kinase 2 (Homo sapiens) (UniProt Q13237).
T6 sequence (whole entry): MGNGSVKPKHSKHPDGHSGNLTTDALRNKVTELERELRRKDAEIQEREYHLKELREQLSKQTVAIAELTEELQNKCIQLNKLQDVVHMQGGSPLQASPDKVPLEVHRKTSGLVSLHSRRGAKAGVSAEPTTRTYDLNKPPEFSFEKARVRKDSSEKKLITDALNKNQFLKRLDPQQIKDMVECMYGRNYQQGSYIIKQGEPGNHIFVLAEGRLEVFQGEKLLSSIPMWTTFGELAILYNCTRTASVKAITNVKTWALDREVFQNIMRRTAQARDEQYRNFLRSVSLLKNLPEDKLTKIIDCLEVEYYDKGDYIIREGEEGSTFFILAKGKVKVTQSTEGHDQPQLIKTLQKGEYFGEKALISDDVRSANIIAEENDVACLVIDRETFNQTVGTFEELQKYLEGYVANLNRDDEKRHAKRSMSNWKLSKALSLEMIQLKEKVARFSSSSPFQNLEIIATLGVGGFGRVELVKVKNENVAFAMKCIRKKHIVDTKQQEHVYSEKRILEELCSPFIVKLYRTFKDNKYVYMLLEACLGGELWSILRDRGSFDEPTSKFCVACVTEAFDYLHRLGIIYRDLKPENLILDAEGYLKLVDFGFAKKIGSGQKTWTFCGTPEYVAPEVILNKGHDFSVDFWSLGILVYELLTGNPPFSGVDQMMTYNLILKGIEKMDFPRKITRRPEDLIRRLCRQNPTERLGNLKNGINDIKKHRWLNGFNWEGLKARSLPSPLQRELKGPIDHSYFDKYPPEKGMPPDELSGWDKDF
Conditions: at 0.1 µM.

For experiment [17], the target named is T6, cGMP-dependent protein kinase 2 (Homo sapiens). Conditions: at 1 µM.
Experiment [18] concerns the target T7, cAMP-dependent protein kinase catalytic subunit PRKX (Homo sapiens) (UniProt P51817).
T7 sequence (whole entry): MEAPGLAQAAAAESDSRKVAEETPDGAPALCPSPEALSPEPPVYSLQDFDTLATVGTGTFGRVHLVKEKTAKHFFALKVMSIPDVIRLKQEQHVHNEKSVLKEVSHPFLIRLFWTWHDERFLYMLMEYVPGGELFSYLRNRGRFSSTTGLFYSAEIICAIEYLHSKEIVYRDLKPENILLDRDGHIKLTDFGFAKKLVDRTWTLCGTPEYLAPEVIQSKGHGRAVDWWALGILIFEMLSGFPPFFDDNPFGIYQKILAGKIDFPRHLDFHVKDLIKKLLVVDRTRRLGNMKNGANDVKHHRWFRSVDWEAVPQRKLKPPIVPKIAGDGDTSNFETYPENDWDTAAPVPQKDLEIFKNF
Particulars: at 0.1 µM.

The target of experiment [19] is T7, cAMP-dependent protein kinase catalytic subunit PRKX (Homo sapiens). Particulars: at 1 µM.
For experiment [20], the target named is Rho-associated protein kinase 1 (Homo sapiens) (UniProt Q13464). Particulars: at 0.1 µM.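 Also: values are mean percent inhibition of ROCK1.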
Chain of Rho-associated protein kinase 1 (Homo sapiens) (Q13464 2-1354 limits assumed): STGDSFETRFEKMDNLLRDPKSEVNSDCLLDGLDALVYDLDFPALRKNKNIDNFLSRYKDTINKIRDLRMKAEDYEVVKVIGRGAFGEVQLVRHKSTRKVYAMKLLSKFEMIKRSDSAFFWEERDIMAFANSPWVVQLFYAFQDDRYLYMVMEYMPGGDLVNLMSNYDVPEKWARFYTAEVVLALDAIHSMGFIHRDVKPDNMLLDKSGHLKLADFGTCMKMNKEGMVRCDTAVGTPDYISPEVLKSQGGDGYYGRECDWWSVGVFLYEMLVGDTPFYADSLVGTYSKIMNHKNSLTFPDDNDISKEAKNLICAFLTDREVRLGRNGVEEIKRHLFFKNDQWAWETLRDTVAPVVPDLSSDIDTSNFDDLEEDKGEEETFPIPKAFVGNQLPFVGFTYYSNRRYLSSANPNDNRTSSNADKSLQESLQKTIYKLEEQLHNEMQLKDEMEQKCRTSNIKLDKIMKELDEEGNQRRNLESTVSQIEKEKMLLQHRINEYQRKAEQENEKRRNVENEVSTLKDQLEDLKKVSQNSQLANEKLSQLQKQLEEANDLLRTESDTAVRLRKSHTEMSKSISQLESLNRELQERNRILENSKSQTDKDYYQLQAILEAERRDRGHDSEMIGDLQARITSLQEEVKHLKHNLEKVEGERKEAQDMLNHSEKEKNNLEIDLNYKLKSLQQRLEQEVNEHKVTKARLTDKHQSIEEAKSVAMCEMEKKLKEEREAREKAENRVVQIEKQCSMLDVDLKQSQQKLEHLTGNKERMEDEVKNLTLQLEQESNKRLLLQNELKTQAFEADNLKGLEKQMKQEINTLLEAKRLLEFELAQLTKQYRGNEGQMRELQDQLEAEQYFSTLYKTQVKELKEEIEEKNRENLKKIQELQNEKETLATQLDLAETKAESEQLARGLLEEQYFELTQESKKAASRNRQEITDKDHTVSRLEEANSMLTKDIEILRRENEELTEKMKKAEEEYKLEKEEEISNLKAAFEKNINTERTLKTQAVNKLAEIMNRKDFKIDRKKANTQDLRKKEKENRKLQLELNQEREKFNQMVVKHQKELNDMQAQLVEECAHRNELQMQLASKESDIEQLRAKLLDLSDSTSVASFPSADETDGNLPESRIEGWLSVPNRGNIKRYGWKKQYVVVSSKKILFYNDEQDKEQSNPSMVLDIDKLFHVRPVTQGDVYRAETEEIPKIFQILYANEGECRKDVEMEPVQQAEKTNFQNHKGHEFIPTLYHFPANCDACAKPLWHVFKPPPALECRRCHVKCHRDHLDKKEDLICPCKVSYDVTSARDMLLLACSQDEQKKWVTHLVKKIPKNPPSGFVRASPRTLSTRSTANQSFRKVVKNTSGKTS

As usually defined, the inhibition is the drop in the measured response relative to a control, in per cent.

Regarding `c1ccc(COc2ccc(Nc3ncnc4ccc(-c5ccco5)cc34)cc2)cc1`, the inhibition in [1] is 0.84%; in [2], -1.29%; in experiment [3] it was -0.86%; in experiment [4], -2.6%; in experiment [5] it was -0.62%; in experiment [6], 0.49%. Besides, the inhibition came to 0.58% in experiment [7]; 1.25% in experiment [8]; 0.71% in experiment [9]; 3.12% in experiment [10]; 2.58% in experiment [11]; 1.12% in [12]. Moreover, the inhibition in experiment [13] is 1.43%; in experiment [14] it was -0.44%; in experiment [15], 0.71%; in experiment [16], 0.02%; in [17], 1.35%; in [18], 2.22%. The inhibition in [19] is 0.89%; in experiment [20] it was 0.21%.
For the compound `CCN1CCC(CC(=O)Nc2n[nH]c3nnc(-c4cccc(F)c4F)cc23)CC1`, the inhibition in experiment [1] was found to be 1.09%; in [2] it was 0.63%; in experiment [3], 1.36%; in [4] it was 0.68%; in experiment [5] it was 1.31%; in experiment [6] it was 0.16%. Besides, the inhibition in [7] came to 0.85%; in experiment [8] it was 0.72%; in [9] it was 1.85%; in [10] it was 2.45%; in experiment [11], 2.99%; in experiment [12], 1.54%. Also, the inhibition in experiment [13] is 2.01%; in [14], 1.07%; in experiment [15] it was 0.47%; in experiment [16], 1.64%; in experiment [17], 2.03%; in [18], 0.36%. Also, the inhibition turned out to be 0.65% in experiment [19] and 0.26% in experiment [20].
